In PubChem BioAssay AID1159580 (chemical genetic matrix, 2015):
Where “and” joins values, the source holds several entries; their conditions need not be identical. Identical values can stand only once. Hit rate of the full screen: of about 5,500 compounds, about 2,000 (36%) were called active. Roughly 18% stayed inconclusive and do not appear here. Rule as the data show it: active = normalized growth mostly below about 0.91 (no sharp cut-off); inconclusive = no clear call, values can overlap the other calls; inactive = mostly above about 0.92. The list shows a part of the results.

Test: chemical genetic growth profiling, strain panel (AID 1159580);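 also: tested at 20 µM; growth read once vehicle control cultures reached saturation at 30 °C; 1 = growth at the plate median or of vehicle wells; lower values mean less growth of the strain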
Settings: S. cerevisiae deletion strains, growth OD

Measured: normalized growth

Oc1c(I)cc(I)c2cccnc12
active: locus YAL013W, strain DEP1, hits give low values 0.071 | locus YAL021C, strain ccr4, hits give low values 0.091 | locus YAL026C, strain drs2, hits give low values 0.0859 | locus YAL030W, strain snc1, hits give low values 0.0764 | locus YBL061C, strain skt5, hits give low values 0.0816 | locus YBR009C, strain hhf1, hits give low values 0.0997 | locus YBR021W, strain FUR4, hits give low values 0.129 | locus YBR023C, strain chs3, hits give low values 0.077 | locus YBR171W, strain sec66, hits give low values 0.114 | locus YBR229C, strain ROT2, hits give low values 0.0677 | locus YBR231C, strain swc5, hits give low values 0.0701 | locus YBR279W, strain paf1, hits give low values 0.0764 | locus YCL011C, strain gbp2, hits give low values 0.135 | locus YCL016C, strain dcc1, hits give low values 0.0819 | locus YCL029C, strain bik1, hits give low values 0.101 | locus YCL061C, strain MRC1, hits give low values 0.0902 | locus YCL069W, strain vba3, hits give low values 0.0885 | locus YCR088W, strain abp1, hits give low values 0.0854 | locus YDL005C, strain med2, hits give low values 0.104 | locus YDL035C, strain GPR1, hits give low values 0.067 | locus YDL040C, strain nat1, hits give low values 0.073 | locus YDL074C, strain BRE1, hits give low values 0.104 | locus YDL101C, strain DUN1, hits give low values 0.084 | locus YDL185W, strain tfp1, hits give low values 0.0824 | locus YDL192W, strain arf1, hits give low values 0.103 | locus YDR001C, strain nth1, hits give low values 0.0844 | locus YDR069C, strain doa4, hits give low values 0.0819 | locus YDR101C, strain arx1, hits give low values 0.0994 | locus YDR137W, strain rgp1, hits give low values 0.0996 | locus YDR150W, strain NUM1, hits give low values 0.078 | locus YDR159W, strain sac3, hits give low values 0.107 | locus YDR162C, strain NBP2, hits give low values 0.0632 | locus YDR195W, strain ref2 0.337 | locus YDR297W, strain sur2, hits give low values 0.0803 | locus YDR318W, strain mcm21, hits give low values 0.101 | locus YDR334W, strain swr1, hits give low values 0.0842 | locus YDR335W, strain msn5, hits give low values 0.0856 | locus YDR388W, hits give low values 0.0882 | locus YDR392W, strain spt3, hits give low values 0.13 | locus YDR502C, strain sam2, hits give low values 0.106 | locus YEL003W, strain gim4, hits give low values 0.127 | locus YEL037C, strain rad23, hits give low values 0.0807 | locus YEL061C, strain CIN8 (second series), hits give low values 0.0847 | locus YEL061C, strain CIN8, hits give low values 0.073 | locus YER015W, strain faa2, hits give low values 0.0857 | locus YER016W, strain bim1, hits give low values 0.0805 | locus YER110C, hits give low values 0.115 | locus YER111C, strain swi4, hits give low values 0.103 | locus YER155C, strain BEM2 (second series), hits give low values 0.126 | locus YER155C, strain BEM2, hits give low values 0.0881 | locus YER167W, strain BCK2, hits give low values 0.0711 | locus YFR010W, strain ubp6, hits give low values 0.0943 | locus YGL078C, strain dbp3, hits give low values 0.258 | locus YGL086W, strain mad1, hits give low values 0.0789 | locus YGL167C, strain pmr1, hits give low values 0.0938 | locus YGL173C, strain kem1, hits give low values 0.0913 | locus YGL227W, strain vid30, hits give low values 0.0911 | locus YGL240W, strain doc1, hits give low values 0.106 | locus YGL248W, strain PDE1, hits give low values 0.0617 | locus YGL253W, strain hxk2, hits give low values 0.0781 | locus YGR078C, strain PAC10, hits give low values 0.0681 | locus YGR135W, strain pre9, hits give low values 0.102 | locus YGR252W, strain gcn5, hits give low values 0.308 | locus YHR013C, strain ard1, hits give low values 0.141 | locus YHR027C, strain rpn1, hits give low values 0.0845 | locus YHR030C, strain SLT2, hits give low values 0.0746 and 0.163 | locus YHR079C, strain IRE1 (second series), hits give low values 0.0873 | locus YHR079C, strain IRE1, hits give low values 0.135 | locus YHR094C, strain hxt1, hits give low values 0.0952 | locus YHR129C, strain ARP1, hits give low values 0.0776 | locus YHR142W, strain chs7, hits give low values 0.103 | locus YHR200W, strain rpn10, hits give low values 0.2 | locus YIL066C, strain RNR3, hits give low values 0.0647 | locus YIL073C, strain SPO22, hits give low values 0.136 | locus YIL125W, strain kgd1, hits give low values 0.174 | locus YIR030C, strain dcg1, hits give low values 0.095 | locus YJL092W, strain hpr5, hits give low values 0.0768 | locus YJL095W, strain BCK1 (second series), hits give low values 0.0748 | locus YJL095W, strain BCK1, hits give low values 0.081 and 0.123 | locus YJL115W, strain asf1, hits give low values 0.102 | locus YJL129C, strain trk1, hits give low values 0.148 | locus YJL134W, strain LCB3, hits give low values 0.0694 | locus YJL154C, strain vps35, hits give low values 0.0817 | locus YJL164C, strain tpk1, hits give low values 0.0873 | locus YJL166W, strain qcr8, hits give low values 0.0859 | locus YJL168C, strain set2, hits give low values 0.0922 | locus YJL187C, strain SWE1 (second series), hits give low values 0.064
